In PubChem BioAssay (Tox21):
Inconclusive results are not listed. Entries that show only a call come without a potency. Some compounds were tested as several samples or in several runs, with calls that do not always agree. Activity calls are given as the source filed them. Unless noted, calls follow the shape of the dose curve; as a rule, active = well fitted curve in the direction sought with a large enough effect in the repeat runs; inconclusive = weak or mixed curves; inactive = no such curve, though single readings can be large; an effect the other way counts as inactive or inconclusive.

Tested on: not listed separately
Experiment: qHTS assay to identify small molecule antagonists of the retinoid-related orphan receptor gamma (ROR-gamma) signaling pathway - cell viability counter screen (AID 1159520); also: nearly all actives have a fitted effect of over 50% in size
Conditions: Tet-on RORgamma CHO cells viability, ATP luminescence, 16 h; series mostly up to 92.4 µM; activity, negative = cytotoxicity: at the top concentration
In short: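 Tet-on ROR gamma CHO cells (1,000/well) were plated 4 hr, given compounds in DMSO for 2 hr at 37 C, then induced with 1 uM final doxycycline for 16 hr. Viability was read as ATP by CellTiter-Glo luminescence after 30 min.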

Structure (SMILES)	Potency	activity, negative = cytotoxicity
CC(C)C#N	inactive	
CC1OC(C)OC(C)O1 (stereo not given)	inactive	
Cc1cccc([N+](=O)[O-])c1	inactive	
Cc1ccc([N+](=O)[O-])cc1C	inactive	
CCC[N+](=O)[O-]		11.4% (inactive)
COP(N)(=O)SC (stereo not given)	inactive	
O=c1[nH]c(=O)[nH]c(=O)[nH]1	inactive	
O=NN1CCCCCCC1	inactive	
CCCCCCCCCl	inactive	
C#CC(C)(C)NC(=O)c1cc(Cl)cc(Cl)c1	inactive	
O=C(O)c1ccccn1	inactive	
C1CN2CCN1CC2	inactive	
OC(O)C(Cl)(Cl)Cl	inactive	
O=S(=O)(c1ccc(Cl)cc1)c1cc(Cl)c(Cl)cc1Cl		-13.2% (inactive)
CNC(=O)Oc1ccccc1OC(C)C	inactive	
C#CCN(C)[C@H](C)Cc1ccccc1	inactive	
CCNc1nc(NC(C)(C)C)nc(SC)n1	inactive	
OCCN(CCO)CCO	inactive	
BrCCBr	inactive	

Structure (SMILES)	Potency	activity, negative = cytotoxicity
O=S(=O)(c1ccc(O)cc1)c1ccc(O)cc1	inactive	
Nc1ccc(Oc2ccc(N)cc2)cc1	inactive	
CC(C)(Cl)Cl	inactive	
CN(C)[C@@H]1C(=O)C(C(N)=O)=C(O)[C@@]2(O)C(=O)C3=C(O)c4c(O)cccc4[C@@](C)(O)[C@H]3C[C@@H]12	inactive	
Nc1ccccc1C(=O)O	inactive	
C=CCO	inactive	
c1ccc2c(c1)oc1ccccc12	inactive	
CC(C)=C[C@@H]1[C@@H](C(=O)OCc2coc(Cc3ccccc3)c2)C1(C)C	inactive	
[O-][Cl+2]([O-])O	inactive	
Nc1ccc(Cc2ccc(N)cc2)cc1	inactive	
CCCCOC(=O)c1ccccc1C(=O)OCCCC	inactive	
COC(=O)c1ccccc1C(=O)OC	inactive	
Clc1ccc(Cl)cc1	inactive	
O=C(NC(=O)c1c(F)cccc1F)Nc1cc(Cl)c(OC(F)(F)C(F)C(F)(F)F)cc1Cl (stereo not given)	inactive	
c1cc2c3c(cccc3c1)CC2	inactive	
C=C(C)CCl	inactive	
CC(NC(C)(C)C)C(=O)c1cccc(Cl)c1 (stereo not given)	inactive	
c1ccc(OP(Oc2ccccc2)Oc2ccccc2)cc1	inactive	

Molecular target: Nuclear receptor ROR-gamma (Homo sapiens) (UniProt P51449)
Experiment: qHTS assay to identify small molecule antagonists of the retinoid-related orphan receptor gamma (ROR-gamma) signaling pathway (AID 1159521; also: nearly all actives have a fitted effect of over 50% in size; also: potency is read from the fitted curve at half-maximal effect;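 as to activity change, negative = inhibition: CHO cells with doxycycline inducible ROR-gamma driving an RORE luciferase reporter; top concentration of the series differs between compounds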)
Conditions: Tet-on RORgamma CHO cells, RORE-luciferase, 16 h; series mostly up to 92.4 µM; activity change, negative = inhibition: at the top concentration
In short: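 Test compounds were applied to Tet-on RORγ CHO cells 2 h ahead of doxycycline hyclate (1 uM final). Luciferase reporter activity was quantified by luminescence after 16 h at 37 C and 5% CO2.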

Structure (SMILES)	Potency	activity change, negative = inhibition
CC(C)C#N	inactive	
CC1OC(C)OC(C)O1 (stereo not given)	inactive	
Cc1ccc([N+](=O)[O-])cc1C	inactive	
CCC[N+](=O)[O-]	4.25 µM (active) and inactive	
COP(N)(=O)SC (stereo not given)		12.4% (inactive)
O=c1[nH]c(=O)[nH]c(=O)[nH]1		0.968% (inactive)
C#CC(C)(C)NC(=O)c1cc(Cl)cc(Cl)c1	inactive	
O=C(O)c1ccccn1	inactive	
C1CN2CCN1CC2	inactive	
OC(O)C(Cl)(Cl)Cl	inactive	
CNC(=O)Oc1ccccc1OC(C)C		0.0971% (inactive)
BrCCBr	inactive	
Nc1ccc(Oc2ccc(N)cc2)cc1	inactive	
Nc1ccc(Cc2ccc(N)cc2)cc1	inactive	
CCCCOC(=O)c1ccccc1C(=O)OCCCC		2.07% (inactive)
COC(=O)c1ccccc1C(=O)OC	inactive	
Clc1ccc(Cl)cc1	inactive	
O=C(NC(=O)c1c(F)cccc1F)Nc1cc(Cl)c(OC(F)(F)C(F)C(F)(F)F)cc1Cl (stereo not given)	inactive	
c1cc2c3c(cccc3c1)CC2		2.47% (inactive)
C=C(C)CCl	inactive	
CC(NC(C)(C)C)C(=O)c1cccc(Cl)c1 (stereo not given)		8% (inactive)
c1ccc(OP(Oc2ccccc2)Oc2ccccc2)cc1	inactive	

Tested on: not listed separately
Experiment: qHTS assay to identify small molecule agonists of the AP-1 signaling pathway - cell viability counter screen (AID 1159525; calls by dose curve; also: nearly all actives have a fitted effect of over 55% in size; also: potency is read from the fitted curve at half-maximal effect)
Conditions: ME-180 (cervical carcinoma) AP-1-bla cells viability, ATP luminescence, 5 h; series mostly up to 76.8 µM; viability change, negative = cytotoxic: at the top concentration
In short: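 Each titration point was normalised to DMSO and tetra n-octyl ammonium bromide controls. The read was Cell Titer Glo luminescence after 30 min at RT, following 5 h compound exposure of ME-180 AP-1-bla cells at 37 °C.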

Structure (SMILES)	Potency	viability change, negative = cytotoxic
CC(C)C#N	inactive	
CC1OC(C)OC(C)O1 (stereo not given)	inactive	
Cc1cccc([N+](=O)[O-])c1	inactive	
Cc1ccc([N+](=O)[O-])cc1C	inactive	
CCC[N+](=O)[O-]	15.2 µM (active) and inactive	
COP(N)(=O)SC (stereo not given)	inactive	
O=c1[nH]c(=O)[nH]c(=O)[nH]1	inactive	
O=NN1CCCCCCC1	inactive	
CCCCCCCCCl	inactive	
C#CC(C)(C)NC(=O)c1cc(Cl)cc(Cl)c1	inactive	
O=C(O)c1ccccn1	inactive	
C1CN2CCN1CC2	inactive	
OC(O)C(Cl)(Cl)Cl	inactive	
O=S(=O)(c1ccc(Cl)cc1)c1cc(Cl)c(Cl)cc1Cl	inactive	
CNC(=O)Oc1ccccc1OC(C)C	inactive	
C#CCN(C)[C@H](C)Cc1ccccc1	inactive	
CCNc1nc(NC(C)(C)C)nc(SC)n1	inactive	
OCCN(CCO)CCO	inactive	

Structure (SMILES)	Potency	viability change, negative = cytotoxic
BrCCBr	inactive	
O=S(=O)(c1ccc(O)cc1)c1ccc(O)cc1		0.733% (inactive)
Nc1ccc(Oc2ccc(N)cc2)cc1		4.82% (inactive)
CC(C)(Cl)Cl	inactive	
CN(C)[C@@H]1C(=O)C(C(N)=O)=C(O)[C@@]2(O)C(=O)C3=C(O)c4c(O)cccc4[C@@](C)(O)[C@H]3C[C@@H]12	inactive	
Nc1ccccc1C(=O)O	inactive	
C=CCO	inactive	
c1ccc2c(c1)oc1ccccc12	inactive	
CC(C)=C[C@@H]1[C@@H](C(=O)OCc2coc(Cc3ccccc3)c2)C1(C)C	inactive	
[O-][Cl+2]([O-])O		-5.1% (inactive)
Nc1ccc(Cc2ccc(N)cc2)cc1	inactive	
CCCCOC(=O)c1ccccc1C(=O)OCCCC	inactive	
COC(=O)c1ccccc1C(=O)OC	inactive	
Clc1ccc(Cl)cc1	inactive	
c1cc2c3c(cccc3c1)CC2	inactive	
C=C(C)CCl	inactive	
CC(NC(C)(C)C)C(=O)c1cccc(Cl)c1 (stereo not given)	inactive	
c1ccc(OP(Oc2ccccc2)Oc2ccccc2)cc1	inactive	
